The panel holds about 83,000 compounds, 20% with a hit somewhere; the sample as a whole holds those more often.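 How to read the values: 0–100, growth inhibition (40 = 60% inhibited); 0, no net growth; -100 to 0, cell death (-40 = 40% of starting cells died; -100 = all dead).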 Active and inactive are the calls of the source. Rule for the calls: active = growth percent below 10; inactive = the rest.
Legend:
Test in all cases: NCI-60 one-dose screen, 48 h (100 = growth as untreated, 0 = no growth, -100 = all killed)
Conditions in all cases: 10 µM unless noted
[1] = tested on: DU-145 prostate
[2] = tested on: K-562 leukemia
[3] = tested on: MALME-3M melanoma
[4] = tested on: MDA-MB-231 breast
[5] = tested on: RXF 393 renal
[6] = tested on: SF-268 CNS
[7] = tested on: SF-295 CNS
[8] = tested on: UACC-257 melanoma
[9] = tested on: M14 melanoma

Measured: growth

N#Cc1c2c(nc3n[nH]c(N)c13)CCCC2
inactive: [1] 121% | [2] 97.7% | [3] 115% | [4] 106% | [5] 92.9% | [6] 101% | [7] 101% | [8] 101% | [9] 104%

O=C1c2cc3c(cc2-c2c1c1cc(Cl)c(Cl)cc1c(=O)n2C[C@H](O)CO)OCO3
active: [1] -14.6% | [2] 7.53% | [3] -37.4% | [4] 0.134% | [5] -69% | [6] -2.79% | [7] -47% | [8] -52.9% | [9] -16.3%

COc1cc(C(=O)/C=C/c2c(C)n([O-])c3ccc(C)cc3[n+]2=O)cc(OC)c1OC
active: [2] 0.289% | [5] -32.4%
inactive: [1] 49.3% | [3] 83.8% | [4] 85% | [6] 59% | [7] 110% | [8] 47.7% | [9] 60.1%

O=C1CC(c2nc3ccccc3s2)CN1C1CCCCC1 (stereo unspecified)
inactive: [1] 104% | [2] 96.7% | [3] 90.8% | [4] 86.8% | [5] 107% | [6] 99.1% | [7] 92.9% | [8] 98.6% | [9] 99.1%

COc1ccc2nc3cc(Cl)ccc3c(NCCNCC(O)CO)c2c1 (stereo unspecified)
active: [5] 9.56%
inactive: [1] 31.6% | [2] 10.8% | [3] 28.7% | [4] 20% | [6] 28.8% | [7] 45.6% | [8] 32.5% | [9] 28%

O=C(/C=C/c1ccc(Cl)cc1)/C=C/c1cc2ccccc2[nH]c1=O
inactive: [1] 79.3% | [2] 10.1% | [3] 14.3% | [4] 63.8% | [5] 38.3% | [6] 45.2% | [7] 102% | [8] 88.9% | [9] 60.3%

CC1=C(NCCN2CCCC2)C(=O)c2c(OCc3cccc(Cl)c3)cccc2C1=O
inactive: [1] 89.9% | [2] 30.8% | [3] 53% | [4] 62.8% | [5] 73.8% | [6] 72.8% | [7] 56.9%
active: [8] -42.4% | [9] -72.6%

CCCCCCCCCCCCCCCCCCSC1=CC(=O)C(OC)=C(OC)C1=O
inactive: [1] 113% | [2] 82.2% | [3] 112% | [4] 93.5% | [5] 97.7% | [6] 110% | [7] 97.9% | [8] 90.8% | [9] 74.6%

O=C(/C=C/c1cc2ccccc2[nH]c1=O)/C=C/c1cc2ccccc2[nH]c1=O
active: [2] 1.78% | [3] -24.8% | [4] -6.36% | [5] -91.8% | [6] -36% | [7] 4.04% | [8] -31.9% | [9] -45.4%
inactive: [1] 10.1%

COc1ccc(-c2c3c(nc4n[nH]c(-c5ccc(Cl)cc5)c24)-c2ccccc2C(=O)C3=O)cc1
active: [2] 4.49% | [3] -32.4% | [4] -28% | [6] -38.8% | [9] -28.4%
inactive: [1] 22.4% | [5] 14.1% | [7] 77.4% | [8] 11%

O=C1CC(c2nc3ccccc3[nH]2)CN1C1CCCCC1 (stereo unspecified)
inactive: [1] 110% | [2] 102% | [3] 103% | [4] 102% | [5] 111% | [6] 101% | [7] 97.3% | [8] 101% | [9] 104%

Nc1nc2c(c3ncccc13)C(c1cccc(Br)c1)Cc1ncccc1-2 (stereo unspecified)
inactive: [1] 19.8% | [2] 10.3% | [3] 58.4% | [4] 20.4% | [6] 56.4% | [8] 37.9% | [9] 11.2%
active: [5] -7.52% | [7] 7.75%

COc1cc2c(cc1O)CCc1cc(O)cc(OC)c1-2
inactive: [1] 109% | [2] 99.2% | [3] 96.5% | [4] 83.1% | [5] 103% | [6] 93.8% | [7] 103% | [8] 95.3% | [9] 94.6%

O=C([C@@H](COCc1ccccc1)N1C(=O)[C@@H](N2C(=O)OC[C@@H]2c2ccccc2)[C@H]1/C=C/c1ccccc1)N1CCC(CCN2CCCCC2)CC1
inactive: [1] 100% | [2] 55.8% | [4] 72.6% | [5] 88.7% | [6] 77.2% | [7] 102% | [8] 64.1% | [9] 97.8%
active: [3] -22.3%

CNCc1cccc2c1OCCOCCOCCN(C)S(=O)(=O)c1ccc(cc1)-c1cnc(N)c(n1)C(=O)N2
inactive: [1] 47.4% | [4] 69.1% | [6] 69.4% | [7] 87.6% | [8] 63.4% | [9] 37.3%
active: [2] 1.1% | [3] 9.53% | [5] -54.8%

O=C1c2cccnc2C(=O)c2c1c(C(=O)OCCN1CCOCC1)c1ccccn21
inactive: [5] 10.7% | [6] 13%
active: [1] -20.3% | [2] -16% | [3] -64.8% | [4] 9.01% | [7] -47% | [8] -47% | [9] -58.7%

O=C1c2cc3c(cc2-c2c1c1cc(F)c(F)cc1c(=O)n2C[C@H](O)CO)OCO3
active: [1] 1.97% | [2] 6.33% | [3] -21.3% | [4] 5.4% | [5] -51.5% | [6] 6.49% | [7] -7.95% | [8] -37.2% | [9] 1.79%

COc1ccc(/C=C/C(=O)c2c(O)c(C)c(O)c3c2OC2=CC(O)=C(C(C)=O)C(=O)[C@]23C)cc1
active: [1] 8.23% | [2] -21.3% | [3] -57.1% | [4] -26.2% | [5] -33.3% | [6] -17.5% | [7] -22.7% | [8] -19.2% | [9] -7.97%

COc1cc(OC)c(/C=C/S(=O)(=O)Cc2ccc(OC)c(N)n2)c(OC)c1
inactive: [3] 59.2% | [4] 15.3% | [5] 43.8% | [6] 39% | [8] 47.8% | [9] 11.2%
active: [1] 2.86% | [2] 8.04% | [7] 6.52%

CC/C=C\C[C@H](O)C/C=C1/C(=O)C=C[C@@H]1C/C=C\CCCC(N)=O
inactive: [1] 18.8% | [4] 20.4% | [6] 27.3%
active: [2] -1.14% | [3] -14.8% | [5] -81% | [7] -22.2% | [8] -11.7% | [9] 1.88%

CCOC(=O)c1c2c(n3ccc(NC(=O)CCN4CCCCC4)cc13)C(=O)c1ncccc1C2=O
active: [1] -93.9% | [2] -48.2% | [3] -71.7% | [4] -72.9% | [9] -77.9%
inactive: [5] 41.4% | [6] 36.6% | [7] 35.3% | [8] 21.2%

Clc1cccc(Nc2nc(Nc3cnc4ccccc4c3)c3[nH]cnc3n2)c1
inactive: [1] 82.6% | [2] 81.5% | [3] 116% | [4] 47.7% | [5] 69.7% | [6] 82.4% | [7] 94.6% | [8] 81.7% | [9] 88%

CCC(c1ccc(O)cc1)C(CC)c1ccc(O)c(F)c1 (stereo unspecified)
inactive: [1] 97.6% | [2] 47.4% | [3] 85.2% | [4] 97.2% | [5] 92.6% | [6] 82.6% | [7] 84.9% | [8] 89% | [9] 80.5%

COc1ccc(C(=O)/C=C/c2cc3ccccc3[nH]c2=O)cc1
inactive: [2] 16.7% | [3] 74.2% | [4] 56.3% | [5] 16.6% | [6] 28.9% | [7] 48.9% | [8] 59.1% | [9] 59.6%
active: [1] -26.7%

C/C(=C(/c1ccc(O)cc1)c1ccc(OCCN(C)C)cc1)c1ccccc1
inactive: [1] 98.1% | [2] 36.6% | [3] 79.9% | [4] 85.2% | [5] 69.3% | [6] 83.3% | [7] 98.1% | [8] 78.1% | [9] 65.1%

CC/C(Cc1ccccc1)=C(/c1ccc(O)cc1)c1ccc(OCCN2CCCC2)cc1
active: [1] -18.6% | [2] -10.1% | [3] -72.5% | [4] -60.8% | [5] -65% | [6] 9.94% | [7] -63.1% | [8] -65.8% | [9] -70.5%

C[C@@H]1CCC2=C(CCC[C@]2(C)C(=O)O)[C@@]1(C)CCc1ccoc1
inactive: [1] 108% | [2] 116% | [3] 110% | [4] 90% | [5] 105% | [6] 95.1% | [7] 102% | [8] 82.9% | [9] 103%

NC(=S)N/N=C/c1ccc(OCc2ccccc2)cc1
inactive: [1] 85.3% | [2] 43.7% | [3] 56.2% | [4] 69.9% | [5] 52.4% | [6] 80.9% | [7] 96% | [8] 60.7% | [9] 71.6%

CC[n+]1ccc2c(c1)C(=O)c1nccc3c1c-2nc1ccccc13
active: [1] -10.9% | [3] -85.5% | [4] -8.92% | [5] -2.9% | [6] -16.4% | [7] -27.6% | [8] -8.02% | [9] -16.3%
inactive: [2] 20%
